D1 agonist: human D1 receptor agonism. P21728. HEK293 T-REx D1 cells, calcium flux, agonist mode. activation, % at 2 µM. hit rate 1% among 360,000; further: 0% is about no effect
Target sequence (P21728 whole entry, looked up): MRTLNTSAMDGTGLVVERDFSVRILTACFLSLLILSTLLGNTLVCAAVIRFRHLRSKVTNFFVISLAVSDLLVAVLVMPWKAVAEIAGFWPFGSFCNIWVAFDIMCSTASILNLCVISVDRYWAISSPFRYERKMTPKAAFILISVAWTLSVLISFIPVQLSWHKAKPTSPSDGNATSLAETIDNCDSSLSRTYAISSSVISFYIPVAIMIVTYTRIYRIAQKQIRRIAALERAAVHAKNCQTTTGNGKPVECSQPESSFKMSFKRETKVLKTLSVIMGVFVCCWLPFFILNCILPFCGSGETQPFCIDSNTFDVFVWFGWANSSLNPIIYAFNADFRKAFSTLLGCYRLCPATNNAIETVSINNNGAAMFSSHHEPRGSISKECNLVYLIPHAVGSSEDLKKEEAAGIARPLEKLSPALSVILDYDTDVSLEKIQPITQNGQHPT
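Inducible HEK293 T-REx D1 cells, force-coupled to calcium signalling, were plated at 4000 cells/well with tetracycline and held overnight at 30 C. After no-wash calcium dye loading, compound-evoked calcium rise over 180 s flagged agonists.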
GRP78 ERSR act: inducers of ER stress response in human glioma cells; U87-MG GRP78 promoter luciferase reporter, 16 h; Potency, µM, for inactives: at the highest dose activation, most hits filed as activators; AID 602332; hit rate 0.02% among 420,000; active means well fitted activation curve with a large enough effect; inconclusive means small, poorly fitted or top-dose-only effect; inactive means no such curve, though single readings can be large or run the other way; further: potency means the concentration at half of the fitted maximal effect; series mostly up to about 76 µM; % of control where 0% means no effect; nearly all actives have a fitted effect of over 35% in size
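Stably transfected U87-MG glioma cells carrying a GRP78-based luciferase sensor; 16 h compound incubation. Luminescence end-point read 10 min after Bright-Glo addition at room temperature.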
TRHR ag: agonists of human TRH receptor. P34981. TRHR cells, calcium flux fluo-8, FDSS agonist mode. activation, % at 2 µM. hit rate 0.18% among 360,000. AID 493084; further: 0% is about no effect
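Steps: seed TRHR cells overnight; add fluo-8 no-wash Ca dye, RT 30 min–1.5 h; record 10 s baseline; pin-transfer compounds; monitor fluorescence 1 cycle/s for the agonist window. Calcium increases flag candidate agonists.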
TRHR enhancer: TRH receptor (human) allosteric enhancement. P34981. TRHR cells, fluo-8 calcium fluorescence, EC20 TRH enhancement. enhancement, % at 2 µM. hit rate 0.66% among 360,000. AID 493056; in the data active means enhancement above about 30%; further: 0% is about no effect
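TRHR-expressing cells loaded with fluo-8 calcium dye were read kinetically (ex 480/em 530) during compound addition, then stimulated with an EC20 of TRH (10 nM final). Enhancement of the Gq-mediated intracellular calcium response was scored.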
D1 antag: blocks dopamine activation of the human D1 receptor; P21728; hit rate 3.2% among 360,000; activity change, negative = inhibition, % at 10 µM; HEK293 TREx D1 cells, calcium flux, dopamine EC80; hits give low values; in the data active means activity change below about -30%; further: on the % scale 0 is the no-effect control and ±100 the full control effect
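Compound effects on dopamine-evoked calcium signalling were measured in tetracycline-induced HEK293 Trex D1 cells. Dopamine at EC80 followed a 180 s compound pre-read, and fluorescence was tracked kinetically for 180 s more.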
D1 PAM: human D1 dopamine receptor positive modulation | HEK293 TREx D1 cells, calcium flux, dopamine EC20 potentiation | potentiation, % at 10 µM | hit rate 0.036% among 360,000 | AID 504651; in the data active means potentiation above about 30%; further: 0% is about no effect
Numbers without * were called inactive; ? = inconclusive; · = no result given. Shown are actives, neighbours in structure and some others; about 4% of the full set was active somewhere. Unless noted, no stated cut-off is given here; in the data, active means activation above about 30%; inactive means the rest.

SMILES	D1 agonist	GRP78 ERSR act	TRHR ag	TRHR enhancer	D1 antag	D1 PAM
CC(C)c1ccc(CN2CCN(C(=O)CSc3nnnn3C3CC3)CC2)cc1	4.7	2.9%	-0.3	-3.3	-35.6*	-2.3
Cc1ncc([N+](=O)[O-])n1CC(=O)Nc1cccc(C(F)(F)F)c1	7.1	-3.7%	0.2	-3.8	-1.7	4.1
O=S(=O)(Nc1cccc2ccccc12)N1CCCC1	1.6	0.7%	-0.3	-4.9	-1.2	1.0
O=C(N/N=C/c1ccco1)c1cc(-c2ccc(Br)s2)[nH]n1	0.7	4.8%	-0.4	3.6	-1.1	-7.3
Cc1ccc(S(=O)(=O)N2CCOCC2)cc1NC(=O)CSc1nnc(COc2ccccc2F)n1N	·	-2.6%	·	·	·	·
CCSc1cc(N2CC(C)OC(C)C2)nc(-c2ccccc2Cl)n1 (configuration not stated)	1.4	-8.9%	0.1	-0.3	61.5	-1.8
COC(=O)c1ccccc1NC(=O)c1nc(S(=O)(=O)Cc2ccccc2)ncc1Cl	1.7	-2.9%	-0.2	-2.7	-19.1	-1.5
CCC(C)NC(C(=O)Nc1ccc(Cl)c([N+](=O)[O-])c1)c1ccccc1 (configuration not stated)	5.4	-1.7%	0.2	1.2	-10.8	-3.3
CCN(CC)CCn1c2c(c(SCC(=O)Nc3cccc(C(F)(F)F)c3)nc1=O)CCC2	47.6*	-1.7%	0.5	0.2	·	-1.9
Cc1ccc(C)c(NC(=O)Cn2c([N+](=O)[O-])cnc2C)c1	-0.8	-3.5%	0.4	-2.9	6.6	-0.2
CCOC(=O)COc1ccc(S(=O)(=O)Nc2ccc3c(c2)OCCO3)cc1	33.4*	-3.2%	1.6	-7.6	-19.7	-4.8
COc1ccccc1OCC(=O)NCC1CCCN(C(=O)c2ccccc2C(C)=O)C1 (configuration not stated)	2.6	-5.7%	0.6	-2.4	4.6	-11.5
O=C(CN1CCCCCCC1)N/N=C/c1ccc(F)cc1F	5.0	0.0%	-0.1	-0.2	-31.6*	2.1
O=C(Nc1ccc(Cl)c(Cl)c1)Nc1ccc(Br)cc1F	18.8	-5.1%	1.2	2.9	-22.2	10.4
O=c1cc(-c2ccccc2)nc2n1Cc1ccccc1-2	1.0	7.5%	0.6	31.3*	-5.3	-0.6
Cc1cc(OC(=O)c2cc(-c3ccc4c(c3)OCCO4)on2)ccc1Cl	10.8	?	1.0	-0.2	-35.7*	-2.1
CC(C)C[C@H]1CN([C@@H](Cc2ccc(O)cc2)CN2CCC[C@@H]2CN2C(=S)NC[C@@H]2Cc2ccccc2)C(=S)N1CC1CCCCC1	·	-3.3%	·	·	·	·
Oc1ccc2ccccc2c1C=Nc1ccc(N2CCOCC2)cc1	52.3*	-10.7%	19.7	0.5	2.2	-6.3
Cc1[nH]c2ccccc2c1/C=N/NC(=O)CCC(=O)Nc1ccccc1	1.0	-1.7%	0.6	16.7	-47.6*	-4.2
CC(C)Oc1ccc(CNC(=O)Cn2c(=O)c3cccn3c3cccnc32)cc1	0.7	-4.7%	0.0	-20.4	-81.4*	-16.3
O=C1CCCN2N=C(SCC(=O)Nc3ccc(Cl)cc3)SC2=N1	9.9	-4.0%	0.1	2.8	-9.3	-5.2
Cc1ccc(S(=O)(=O)Nc2cc(=O)[nH]c(SCc3ccccc3Cl)n2)cc1	12.4	-3.3%	0.7	-2.4	-31.5*	-7.8
Cc1ccc(S(=O)(=O)NC2CCCCCCC2)cc1	2.5	-0.7%	-0.6	-4.8	-11.5	3.8
C=CCN1C(=O)CN=C1Nc1cccc(C)c1	1.8	1.8%	-0.8	4.9	-6.9	-1.8
O=C(O)C1CCCCC1C(=O)Nc1cccc(Br)c1 (configuration not stated)	-0.3	-5.5%	0.3	1.1	-13.6	-5.8
SMILES	D1 agonist	GRP78 ERSR act	TRHR ag	TRHR enhancer	D1 antag	D1 PAM
Cc1c(OC(C)C(=O)NCc2ccccn2)ccc2c3c(c(=O)oc12)CCCC3 (configuration not stated)	6.7	-0.2%	-0.1	-3.9	-36.9*	-7.0
O=C(COC(=O)[C@@H]1CC(O)CN1S(=O)(=O)c1ccccc1[N+](=O)[O-])Nc1ccc2ccccc2c1 (some centres not stated)	2.3	-1.3%	0.1	-6.2	-32.2*	-7.0
CC(C)[C@H](Nc1ccc(S(=O)(=O)N2CCOCC2)cc1[N+](=O)[O-])C(=O)OCC(N)=O	1.9	-2.0%	0.1	4.1	-74.0*	-7.4
CCCCn1c2nc3ccccc3nc2c2c(=O)n(CCC(C)C)cnc21	2.6	-1.2%	-0.2	2.4	-42.1*	-3.1
Cc1ccc(C(=O)Oc2oc(-c3ccccc3)nc2C=Nc2ccc(N(C)C)cc2)cc1	8.6	-5.1%	-0.3	8.3	-10.1	1.1
Cn1c(/C=N/NC(=O)c2ccccc2Br)nc2ccccc21	0.5	0.4%	-0.2	1.8	-17.6	0.1
O=C(Nc1ccc(CN2CCOCC2)cc1)c1ccc(Cl)cc1	12.0	-1.9%	1.0	0.6	6.8	3.5
COc1cccc(CN2CCCC(C(=O)N3CCCCC3)C2)c1OC (configuration not stated)	3.1	-2.5%	-1.5	32.5*	-2.2	-0.1
Cc1ccc(C)c(OCCCNC2CCCC2)c1C	41.8*	-4.7%	-1.5	-1.3	-35.3*	-3.6
CS(=O)(=O)N1CCC(C(=O)Nc2cccc([N+](=O)[O-])c2)CC1	0.7	-0.7%	0.3	-3.3	·	-1.4
Nc1cc(-c2ccncc2)c[nH]c1=O	12.8	-2.5%	1.5	3.0	-5.3	-0.3
Cc1cccc(C)c1NC(=O)CSc1nnc(-c2cnccn2)n1C	1.2	-8.7%	0.3	3.3	-50.8*	-4.2
CSc1ccc(CN(C)C(=O)c2cc(Cl)c3c(c2)OCCO3)cc1	1.1	-0.5%	-0.9	2.6	-2.1	-7.5
COc1ccc(/C=N/n2cnc3scc(-c4cccs4)c3c2=O)cc1OC	1.6	-3.2%	0.2	-1.5	-12.5	-1.7
c1ccc2c(c1)nc(N1CCCCCC1)c1ccccc12	1.9	-3.3%	-0.2	6.4	15.1	12.3
Oc1ccc2[nH]ccc2c1	2.7	-4.7%	0.3	-0.9	-30.4*	-4.2
Cc1cccc([S+](=O)([O-])NC2CCN(C#N)CC2)c1	2.0	·	1.2	-1.2	-81.0*	-0.1
O=C(Nc1ccc(Br)cc1)c1cccc(N2C(=O)C3C4CCC(C4)C3C2=O)c1 (configuration not stated)	5.8	-3.1%	-0.7	1.3	-39.5*	-5.5
